In the library only some 2.1% were active in any assay of this set; here they are far more common.
KKLEB tox = reduces viability of KKLEB cystic fibrosis airway cells; KKLEB CF airway cells viability, ATPlite luminescence, overnight; stronger effect = lower value; cells stimulated with P. aeruginosa culture filtrate; activity change (cytotoxicity), % at 5 µM; actives 0.36% (n = 360,000);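 active = corrected activity change at or below -50% at 5 µM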
PAX8 reporter = inhibitors of PAX8 transcriptional activity in RMG-I cells; RMG-I TPO-luciferase reporter, SteadyGlo, 24 h; inhibition, % at 12.6 µM; actives 1.2% (n = 360,000); AID 652154;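 active = mean replicate inhibition at least 60% with every replicate also reaching 60%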;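 also: luciferase light reporting Pax8 driven TPO promoter activity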
HIF-2a block = HIF-2a inhibition | AID 624352 | inhibition, % at 18.8 µM | 786-0 RCC cells HIF-2a reporter, luciferase luminescence, overnight | actives 0.72% (n = 360,000);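 active = inhibition of the luminescence signal of 40% or more relative to plate controls, in a single-dose primary screen at 18.75 µM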
EWS-Fli block = inhibitors of EWS/Fli oncoprotein transcriptional activity | A673 NR0B1-luciferase reporter, viability-normalised | inhibition, % at 12.6 µM | actives 0.67% (n = 350,000) | AID 651661;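 active = mean inhibition of at least 50% after viability correction, with every replicate also passing that limit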;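 also: firefly luciferase signal divided by Alamar Blue viability fluorescence both relative to DMSO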
CF NFkB inh = blocks PAF-induced NF-kB reporter in cystic fibrosis cells; actives 0.86% (n = 360,000); AID 588850; inhibition, % at 5 µM; KKLEB NF-kB-GFP reporter, GFP fluorescence overnight;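 active = at least 50% inhibition at 5 µM, scaled per plate between neutral and stimulator controls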;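 also: PAF is a Pseudomonas aeruginosa culture filtrate used as stimulus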
A number is an active result; – = inactive; · = not tested or not shown.

SMILES	KKLEB tox	PAX8 reporter	HIF-2a block	EWS-Fli block	CF NFkB inh
Cc1cccc(OCC(=O)NCC(=O)N=Nc2c(O)[nH]c3ccc([N+](=O)[O-])cc23)c1	–	–	–	–	–
C[C@@H]1CN([C@H](C)CO)C(=O)c2cc(NS(=O)(=O)c3ccccc3)ccc2O[C@@H](C)CCCCO[C@@H]1CN(C)Cc1ccc(C(F)(F)F)cc1	·	102	·	–	·
C[C@H](CO)N1C[C@H](C)[C@H](CN(C)Cc2ccc(Oc3ccccc3)cc2)Oc2ccc(NC(=O)CCC(F)(F)F)cc2CC1=O	·	–	·	–	·
O=C(Nc1cccc(F)c1)N1CC(=O)N2[C@H](CO)[C@@H](c3ccc(-c4ccccc4)cc3)[C@H]2C1	·	–	·	–	·
O=C(C[C@H]1C[C@@H]2c3cc(NS(=O)(=O)c4ccc(F)cc4)ccc3O[C@@H]2[C@@H](CO)O1)NCc1ccc(-c2ccccc2)cc1	·	84	·	–	·
COc1ccc(C2=Nn3c(nnc3-c3ccccc3F)SC2)cc1OCC1CC1	–	–	–	56	–
COc1ccc(CN(C)C[C@H]2OCCCC[C@@H](C)Oc3ccc(NC(=O)Nc4ccc(C(F)(F)F)cc4)cc3C(=O)N([C@H](C)CO)C[C@H]2C)cc1	·	–	·	56	·
COc1ccc2c3c(n(C)c2c1)[C@@H](CO)N(C)CC31CN(C(=O)C2CCC2)C1	·	·	·	–	·
Cc1ccccc1-c1ccc([C@@H]2[C@H](CO)N3CCCCN(S(=O)(=O)Cc4ccccc4)C[C@@H]23)cc1	·	–	·	57	·
C[C@H]1CN([C@@H](C)CO)S(=O)(=O)c2ccc(-c3cncnc3)cc2O[C@@H]1CN(C)C(=O)CN(C)C	·	·	·	–	·
CCCN1C(=O)/C(=C/c2ccc3c(c2)OCO3)NC1=S	–	–	–	–	–
CCS(=O)(=O)Nc1ccc2c(c1)C(=O)N(C)[C@H]1CC[C@@H](CC(=O)N[C@H]3CCN(Cc4ccccc4)C3)O[C@@H]1CO2	·	–	·	–	·
CN(C)C(=O)c1cccc(-c2ccc3c(c2)[C@@H]2[C@@H](CCN2C(=O)c2ccccc2F)[C@H](CO)N3)c1	·	–	·	–	·
Cc1ccc(C(=O)Oc2ccc(-c3nccc(-c4ccccn4)n3)cc2)cc1	–	·	–	·	–
O=C(C[C@@H]1C[C@H]2c3cc(NC(=O)Nc4ccccc4)ccc3O[C@H]2[C@H](CO)O1)NCc1ccccn1	·	–	·	–	·
COc1cc(NC(=O)c2ccc(N)nc2)cc(C(=O)Nc2cccc(C(F)(F)F)c2)c1	–	–	–	–	–
CC(=O)c1c(O)cc(O)cc1CC(=O)O	–	·	–	–	–
C/C(=N\NC(=O)COc1ccc(C(C)(C)C)cc1)c1cc2ccccc2o1	-57.7	–	–	–	–
O=C(C[C@@H]1C[C@@H]2c3cc(NS(=O)(=O)c4ccc(F)cc4)ccc3O[C@@H]2[C@H](CO)O1)NCc1ccc(-c2ccccc2)cc1	·	68	·	–	·
C[C@H](O)C#Cc1cnc2c(c1)C(=O)N([C@@H](C)CO)C[C@H](C)[C@@H](CN(C)Cc1cccc(F)c1)O2	·	·	·	–	·
COc1cc(OC)c(C(=O)/C=C/c2ccccc2)c(O)c1O	–	·	–	–	–
COc1cccc(NC(=O)c2ccccc2)c1	–	–	–	–	–
CCn1c(/N=C/c2ccccc2NS(=O)(=O)c2ccc(C)cc2)nc2ccccc21	–	·	–	·	61
CC(C)C(=O)Nc1ccc2c(c1)C(=O)N(C)[C@@H]1CC[C@H](CC(=O)NCCCN(C)C)O[C@H]1CO2	·	–	·	–	·
C[C@@H]1CN([C@H](C)CO)C(=O)c2cc(-c3cccnc3)cnc2O[C@@H]1CN(C)Cc1ccccc1	·	·	·	–	·
SMILES	KKLEB tox	PAX8 reporter	HIF-2a block	EWS-Fli block	CF NFkB inh
Cc1cc(N2CCN(C)CC2)ccc1NC(=O)c1ccc(-c2ccc(Cl)cc2)o1	–	–	41.1	–	–
COc1ccc2[nH]c3c(C)c4ccncc4c(C)c3c2c1	–	·	–	59	78
CN(C)c1ccc(/C=C2\SC(=O)N(CCc3nnc(N)s3)C2=O)cc1	–	–	58	82	–
COc1ccc(S(=O)(=O)N(C)C[C@H]2Oc3c(NC(=O)Nc4ccc(C(F)(F)F)cc4)cccc3C(=O)N([C@@H](C)CO)C[C@H]2C)cc1	·	106	·	–	·
COc1ccc(-c2cc(C(F)(F)F)nc(SCC(=O)Nc3sc4c(c3C#N)CCC4)n2)cc1	-61	·	–	–	–
C#CCn1c(=NC(=O)c2ccc(S(=O)(=O)N3CCc4ccccc4C3)cc2)sc2cc(S(N)(=O)=O)ccc21	-53	·	–	·	52
CCCCNC(=S)NNC(=O)c1c(Cl)c(C)nn1C	–	–	–	71	–
COc1ccc(Nc2nc(N)c(C(=O)c3ccc(F)cc3)s2)cc1	–	–	–	–	–
COC(=O)c1cc2c(n1S(=O)(=O)c1ccc(C)cc1)C(=O)C(=O)c1[nH]cc(C(=O)OCc3ccccc3)c1-2	-69	·	–	·	85
C[C@H](O)C#Cc1cnc2c(c1)C(=O)N([C@H](C)CO)C[C@@H](C)[C@H](CN(C)Cc1ccc(-c3ccccc3)cc1)O2	·	–	·	–	·
Cc1noc(C)c1NC(=O)Nc1ccc2c(c1)C(=O)N([C@@H](C)CO)C[C@@H](C)[C@H](CN(C)S(=O)(=O)c1ccc(Cl)cc1)OCCCC[C@@H](C)O2	·	–	·	·	·
O=C(C[n+]1cc(-c2ccc(Br)cc2)n2c1CCCCC2)c1ccccc1	–	75.0	–	–	–
CCCC#Cc1ccc2c(c1)O[C@@H](CN(C)Cc1ccc3c(c1)OCO3)[C@@H](C)CN([C@@H](C)CO)S2(=O)=O	·	·	·	–	·
COc1ccc(C2NC(=S)NC3=C2CCCC3=C2SCCS2)cc1 (stereo unspecified)	–	102	–	63	–
O=C(NC1CCCC1)N1CCCCN2[C@@H](CO)[C@H](c3ccc(-c4ccccc4)cc3)[C@@H]2C1	·	–	·	–	·
